Data published in PubChem BioAssay (NCI).
Compounds without any hit were thinned out: in the full panel of roughly 83,000, 20% have a hit.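 Single-dose data. Exposure time 48 hours. Values below 10 considered active.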 Active and inactive are the calls of the source.

Columns and labels:
Assay in all cases: NCI-60 one-dose screen, 48 h (100 = growth as untreated, 0 = no growth, -100 = all killed)
Conditions in all cases: 10 µM unless noted
[1] = system: HCT-15 colon
[2] = system: SNB-75 CNS
[3] = system: SNB-19 CNS
[4] = system: U251 CNS
[5] = system: PC-3 prostate
[6] = system: SK-MEL-5 melanoma
[7] = system: UACC-62 melanoma
[8] = system: LOX IMVI melanoma
[9] = system: SK-MEL-28 melanoma

Which results are given for CC(C)=CC(=O)OCC(=O)O[C@@H]1C[C@]2(C(C)C)O[C@@]1(C)[C@@H]1CC[C@@H](C)[C@H]1[C@@H]2OC(=O)/C=C/c1ccccc1?
growth [1]: 86.8% (inactive); growth [2]: 88.7% (inactive); growth [3]: 99.3% (inactive); growth [4]: 81.8% (inactive); growth [5]: 63.7% (inactive); growth [6]: 90.5% (inactive); growth [7]: 78.5% (inactive); growth [8]: 86.9% (inactive); growth [9]: 103% (inactive)

For CC(C)C1=NOC(=O)C1=Cc1cn(-c2ccccc2)nc1-c1ccc(F)cc1, which growth [1] is on record?
Its growth is 61.4% (inactive).

What about the growth [2] of the same compound?
The growth was 70.6% (inactive).

And the growth [3]?
The growth was 81.7% (inactive).

What about the growth [4] of the same compound?
The growth was 51.3% (inactive).

And the growth [5]?
The growth was 38.5% (inactive).

What about the growth [6] of the same compound?
Its growth is 78.9% (inactive).

What about the growth [7] of the same compound?
The growth was 75.5% (inactive).

What about the growth [8] of the same compound?
Its growth is 6.17% (active).

And the growth [9]?
The growth was 82.7% (inactive).

Which results are given for COc1cc2c(c(OC)c1OC)CCC(c1cccc(C(=O)Nc3cccc(Cl)c3)c1)O2 (stereo unspecified)?
growth [1]: 75.2% (inactive); growth [2]: 63.7% (inactive); growth [3]: 76.5% (inactive); growth [4]: 72.4% (inactive); growth [5]: 34% (inactive); growth [6]: 63% (inactive); growth [7]: 53.4% (inactive); growth [8]: 65.2% (inactive); growth [9]: 78.1% (inactive)

With O=C1c2ccccc2-c2c1c1c(=O)[nH]c3ccccc3c1n2Cc1ccccc1 as the compound, how does the growth [1] read?
The growth was 84.5% (inactive).

What about the growth [2] of the same compound?
Its growth is 70.8% (inactive).

And the growth [3]?
Its growth is 68.7% (inactive).

What about the growth [4] of the same compound?
The growth was 68.6% (inactive).

And the growth [5]?
The growth was 74% (inactive).

And the growth [6]?
Its growth is 60.6% (inactive).

And the growth [7]?
The growth was 53.8% (inactive).

And the growth [8]?
The growth was 82.7% (inactive).

And the growth [9]?
Its growth is 85.7% (inactive).

Which growth [1] does the source give for N#CSCC1CC(O)(c2ccccc2)CC(c2ccc(F)cc2)O1 (stereo unspecified) here?
The growth was 16.5% (inactive).

And the growth [2]?
Its growth is -25.8% (active).

What about the growth [3] of the same compound?
The growth was 31.9% (inactive).

What about the growth [4] of the same compound?
The growth was -51.2% (active).

What about the growth [5] of the same compound?
The growth was 25.8% (inactive).

And the growth [6]?
The growth was 22.1% (inactive).

And the growth [7]?
Its growth is 11.4% (inactive).

And the growth [8]?
Its growth is -46.8% (active).

And the growth [9]?
The growth was 43.9% (inactive).

With Nc1[nH]n2cc(-c3ccccc3)nc2c1N=Nc1ccc(S(N)(=O)=O)cc1 as the compound, how does the growth [1] read?
Its growth is 22.8% (inactive).

What about the growth [2] of the same compound?
The growth was 1.09% (active).

And the growth [3]?
The growth was 60.4% (inactive).

And the growth [4]?
Its growth is 38.7% (inactive).

And the growth [5]?
Its growth is 32.4% (inactive).

What about the growth [6] of the same compound?
The growth was 26.8% (inactive).

What about the growth [7] of the same compound?
The growth was 31.3% (inactive).

And the growth [8]?
Its growth is 17.4% (inactive).

And the growth [9]?
The growth was 45% (inactive).

How did the growth [1] turn out when COc1ccc(C(=O)Nc2cccc(-c3cc(=O)c4c(OC)c(OC)c(OC)cc4o3)c2)cc1 was run?
The growth was 45.2% (inactive).

And the growth [2]?
Its growth is 67.6% (inactive).

What about the growth [3] of the same compound?
The growth was 64.6% (inactive).

What about the growth [4] of the same compound?
Its growth is 72.3% (inactive).

What about the growth [5] of the same compound?
Its growth is 31.9% (inactive).

What about the growth [6] of the same compound?
Its growth is 50.2% (inactive).

And the growth [7]?
The growth was 55.4% (inactive).

What about the growth [8] of the same compound?
The growth was 41.9% (inactive).

What about the growth [9] of the same compound?
Its growth is 69% (inactive).

Which growth [1] does the source give for COc1cc(OCc2cccc(Br)c2C)cc(OC)c1C=O here?
Its growth is 80.6% (inactive).

And the growth [2]?
The growth was 90.2% (inactive).

And the growth [3]?
Its growth is 91.8% (inactive).

What about the growth [4] of the same compound?
Its growth is 87% (inactive).

What about the growth [5] of the same compound?
The growth was 79.6% (inactive).

What about the growth [6] of the same compound?
Its growth is 91.9% (inactive).

What about the growth [7] of the same compound?
The growth was 36.5% (inactive).

What about the growth [8] of the same compound?
The growth was 90.1% (inactive).

And the growth [9]?
Its growth is 99.5% (inactive).

For CCOC(=O)C/C(=N\Nc1cc(=O)[nH]c2ccc(Br)cc12)C(=O)OCC, which growth [1] is on record?
Its growth is 99.3% (inactive).

And the growth [2]?
Its growth is 88.2% (inactive).

And the growth [3]?
The growth was 99.5% (inactive).

And the growth [4]?
The growth was 108% (inactive).

And the growth [5]?
The growth was 87.4% (inactive).

What about the growth [6] of the same compound?
Its growth is 95.1% (inactive).

And the growth [7]?
Its growth is 90.6% (inactive).

And the growth [8]?
The growth was 94.4% (inactive).

And the growth [9]?
Its growth is 107% (inactive).
